This is one part of a sample in which hits are shown more often than they occur.
nsP2pro primary – Primary qHTS for inhibitors of NSP2Pro chikungunya virus (CHIKV) | 31,000 compounds, 1.1% hits | Potency, µM (doses to about 24.9 µM), usual class: inhibitors | FRET peptide cleavage, nsP2pro, fluorescence 1 h; note: nearly all actives have a fitted effect of over 60% in size
Target sequence (Q8JUX6 whole entry, looked up): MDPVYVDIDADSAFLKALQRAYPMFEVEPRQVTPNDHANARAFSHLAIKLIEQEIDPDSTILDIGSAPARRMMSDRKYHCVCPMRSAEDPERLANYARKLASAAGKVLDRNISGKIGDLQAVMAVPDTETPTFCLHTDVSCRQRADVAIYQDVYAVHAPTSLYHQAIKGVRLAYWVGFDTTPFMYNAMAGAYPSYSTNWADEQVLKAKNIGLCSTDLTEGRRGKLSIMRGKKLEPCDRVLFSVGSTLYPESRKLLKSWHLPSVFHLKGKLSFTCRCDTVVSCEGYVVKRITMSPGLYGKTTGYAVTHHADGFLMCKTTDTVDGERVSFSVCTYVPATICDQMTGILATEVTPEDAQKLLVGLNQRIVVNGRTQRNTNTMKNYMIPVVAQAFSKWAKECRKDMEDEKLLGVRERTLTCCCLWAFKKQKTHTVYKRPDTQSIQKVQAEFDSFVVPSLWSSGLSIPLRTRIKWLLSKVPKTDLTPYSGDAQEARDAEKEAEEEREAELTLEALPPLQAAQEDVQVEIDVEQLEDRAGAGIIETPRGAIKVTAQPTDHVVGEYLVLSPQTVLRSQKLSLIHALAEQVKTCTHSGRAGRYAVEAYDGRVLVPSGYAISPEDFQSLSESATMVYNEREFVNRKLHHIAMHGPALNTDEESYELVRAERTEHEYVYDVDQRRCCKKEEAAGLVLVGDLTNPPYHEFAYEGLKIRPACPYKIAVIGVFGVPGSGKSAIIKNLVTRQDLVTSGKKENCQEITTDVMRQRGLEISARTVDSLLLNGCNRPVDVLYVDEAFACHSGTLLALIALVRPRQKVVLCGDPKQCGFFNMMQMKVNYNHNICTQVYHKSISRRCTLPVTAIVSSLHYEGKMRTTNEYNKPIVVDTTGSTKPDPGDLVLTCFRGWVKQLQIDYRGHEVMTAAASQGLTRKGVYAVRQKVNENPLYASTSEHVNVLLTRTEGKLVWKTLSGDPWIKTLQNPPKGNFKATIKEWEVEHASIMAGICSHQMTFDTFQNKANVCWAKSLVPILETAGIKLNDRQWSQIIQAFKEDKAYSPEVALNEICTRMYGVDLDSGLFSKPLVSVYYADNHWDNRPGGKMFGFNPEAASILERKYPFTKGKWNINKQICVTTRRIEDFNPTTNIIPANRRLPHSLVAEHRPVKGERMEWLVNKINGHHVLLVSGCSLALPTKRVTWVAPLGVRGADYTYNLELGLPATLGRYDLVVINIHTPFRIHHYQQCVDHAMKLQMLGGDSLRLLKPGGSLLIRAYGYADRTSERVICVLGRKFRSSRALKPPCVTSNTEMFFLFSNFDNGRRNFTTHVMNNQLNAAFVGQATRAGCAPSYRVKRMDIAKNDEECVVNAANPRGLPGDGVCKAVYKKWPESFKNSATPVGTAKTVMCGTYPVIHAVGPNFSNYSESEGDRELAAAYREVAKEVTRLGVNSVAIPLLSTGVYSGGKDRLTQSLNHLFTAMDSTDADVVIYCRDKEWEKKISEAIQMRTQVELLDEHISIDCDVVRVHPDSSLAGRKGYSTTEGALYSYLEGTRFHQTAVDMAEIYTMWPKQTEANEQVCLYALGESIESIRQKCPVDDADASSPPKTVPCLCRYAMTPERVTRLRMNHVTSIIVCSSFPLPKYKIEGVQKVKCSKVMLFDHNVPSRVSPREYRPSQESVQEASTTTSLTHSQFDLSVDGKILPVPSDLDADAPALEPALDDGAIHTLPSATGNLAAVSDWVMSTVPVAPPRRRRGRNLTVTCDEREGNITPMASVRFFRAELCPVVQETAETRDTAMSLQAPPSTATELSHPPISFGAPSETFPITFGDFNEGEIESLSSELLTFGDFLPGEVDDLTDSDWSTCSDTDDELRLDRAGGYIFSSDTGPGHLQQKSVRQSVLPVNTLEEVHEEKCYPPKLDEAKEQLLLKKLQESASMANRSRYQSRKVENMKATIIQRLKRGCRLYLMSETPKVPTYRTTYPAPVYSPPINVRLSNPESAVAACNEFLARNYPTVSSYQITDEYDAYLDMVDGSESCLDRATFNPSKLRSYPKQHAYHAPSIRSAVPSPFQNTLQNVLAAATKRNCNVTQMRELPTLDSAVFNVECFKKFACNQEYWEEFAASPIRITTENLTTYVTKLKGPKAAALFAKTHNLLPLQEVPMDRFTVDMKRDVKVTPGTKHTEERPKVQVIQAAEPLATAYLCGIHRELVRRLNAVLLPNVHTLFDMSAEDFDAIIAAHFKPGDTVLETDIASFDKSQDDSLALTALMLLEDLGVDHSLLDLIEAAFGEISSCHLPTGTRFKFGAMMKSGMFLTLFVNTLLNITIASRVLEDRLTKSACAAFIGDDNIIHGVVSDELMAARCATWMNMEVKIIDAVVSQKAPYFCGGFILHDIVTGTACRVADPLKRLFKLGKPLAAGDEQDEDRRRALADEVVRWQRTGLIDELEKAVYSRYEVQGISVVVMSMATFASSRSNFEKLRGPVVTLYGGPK
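Enzyme 150 nM, substrate 2.5 uM (both final); Tris-HCl 10 mM pH 8.0 + 0.01% Tween 20; cpd up to 25 uM, 7 pts; 15 min preinc., 1 h RT; fluorescence ex 525/em 598.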
nsP2 cell sec – Secondary cell base assay for inhibitors of NSP2Pro Chikungunya virus (CHIKV) | shares compounds with nsP2pro primary | cell-based CHIKV nsP2 protease reporter assay | Potency, µM (series often up to 51.1 µM), actives largely listed as inhibitors | 450 compounds, 10% hits | AID 1964100, 2024; note: nearly all actives have a fitted effect of over 70% in size
NSP2 full ctr – Selectivity profile for inhibitors of NSP2Pro chikungunya virus (CHIKV): Full length NSP2 enzyme counterscreen (CHIKV-NSP2); shares compounds with nsP2pro primary; Potency, µM (series often up to 50.7 µM), actives largely listed as inhibitors; Full-length CHIKV NSP2 protease enzymatic counterscreen; 410 compounds, 39% hits; note: nearly all actives have a fitted effect of over 65% in size
Furin counterscr – Selectivity profile for inhibitors of NSP2Pro chikungunya virus (CHIKV): Human furin counterscreen; shares compounds with nsP2pro primary; Recombinant human furin enzymatic counterscreen, fluorogenic substrate; Potency, µM (highest dose often 50.6 µM), hits mostly inhibitors; 410 compounds, 6% hits
nsP2 NS23 pep – Selectivity profile for inhibitors of NSP2Pro chikungunya virus (CHIKV): Endogenous NS2/3 peptide Counterscreen; shares compounds with nsP2pro primary; AID 1964103, 2024; 410 compounds, 34% hits; Purified CHIKV nsP2 protease, endogenous NS2/3 peptide cleavage; Potency, µM (series often up to 51 µM), actives largely listed as inhibitors; note: nearly all actives have a fitted effect of over 55% in size
Papain cs – Selectivity profile for inhibitors of NSP2Pro chikungunya virus (CHIKV): Papain Counterscreen; shares compounds with nsP2pro primary; purified papain protease activity, enzymatic inhibition; Potency, µM (highest dose often 51 µM), usual class: inhibitors; 410 compounds, 5% hits; AID 1964104, 2024
nsP2pro conf qHTS – Confirmatory qHTS for inhibitors of NSP2Pro chikungunya virus (CHIKV); shares compounds with nsP2pro primary; CHIKV nsP2 protease enzymatic activity, qHTS; Potency, µM (titrated, usually from 25.5 µM), most hits filed as inhibitors; 410 compounds, 43% hits; note: nearly all actives have a fitted effect of over 75% in size
HCV NS3 counter – Selectivity profile for inhibitors of NSP2Pro chikungunya virus (CHIKV): NS34A-HCV Counterscreen. shares compounds with nsP2pro primary. HCV NS3/4A protease biochemical counterscreen. Potency, µM (top dose mostly 50.9 µM), hits mostly inhibitors. 410 compounds, 20% hits. AID 1964106, 2024; note: nearly all actives have a fitted effect of over 55% in size
Large screens that a line does not name were inactive (follow-up assays come after a bar, where shown). Calls come from the whole dose curve.

Cc1ccc(C)c(N2CCN(c3ccc(NC(=O)c4cccs4)cc3C(=O)O)CC2)c1	nsP2pro primary 5.6µM | nsP2 cell sec inactive | NSP2 full ctr inconclusive | Furin counterscr inactive | nsP2 NS23 pep 16µM | Papain cs inactive | nsP2pro conf qHTS 8µM | HCV NS3 counter 4.1µM
CC[C@@H](C)[C@H](NC(=O)C(C)(C)NC(=O)[C@H](CCC(N)=O)NC(=O)C(C)(CC)NC(=O)[C@H](Cc1c[nH]c2ccccc12)NC(C)=O)C(=O)N[C@H](C(=O)NC(C)(C)C(=O)N[C@@H](CC(C)C)C(=O)NC(C)(C)C(=O)N1CCC[C@H]1C(=O)N[C@@H](CCC(N)=O)C(=O)NC(C)(C)C(=O)N1CC(O)C[C@H]1C(=O)NC(C)(CC)C(=O)C1CC[C@@H](C(=O)N[C@@H](Cc2ccccc2)C(=O)NCC(=O)O)N1)C(C)O (some centres not stated)	none
CC(=O)O[C@@H]1CC2C(C)(C)C(=O)C=C[C@]2(C)C2CC[C@]3(C)C(=CC(=O)O[C@H]3c3ccoc3)[C@@]21C (some centres not stated)	none
Cc1ccc(CN2CC[C@H](c3nnc(-c4ccco4)o3)C2)o1	none
CCS(=O)(=O)c1ncc(Cl)c(C(=O)Nc2ccccc2)n1	none
COC(=O)c1cccc(-n2c(CCC(=O)O)ccc2-c2cccs2)c1	nsP2pro primary 8.91µM | nsP2 cell sec inactive
O=c1cc2nc(-c3ccccc3)nc(SCCN3CCC(F)(F)CC3)n2[nH]1	none
CCN(CC)C(=O)N[C@@H]1C=C2c3cccc4[nH]cc(c34)C[C@@H]2N(C)C1	nsP2pro primary 12µM
C=C1[C@@H]2CC[C@@]3(C)[C@H](c4ccoc4)OC(=O)C[C@]13O[C@H]1CC(=O)C(C)(C)[C@H](C(O)C(=O)OC)[C@]12C (some centres not stated)	none
CCCCCCCCCCCCCCCC(=O)OCC(=O)[C@@]1(O)[C@H](C)C[C@H]2[C@@H]3CCC4=CC(=O)C=C[C@]4(C)[C@@]3(F)[C@@H](O)C[C@@]21C	none
Cc1cccc(NC(=O)N[C@H]2CN(C)c3ccccc3C(c3ccccc3)=N2)c1	nsP2pro primary inconclusive | nsP2 cell sec inactive | NSP2 full ctr inconclusive | Furin counterscr inactive | nsP2 NS23 pep inconclusive | Papain cs inactive | nsP2pro conf qHTS inconclusive | HCV NS3 counter inactive
Cc1ccc([N+](=O)[O-])[c]2c1[O][Hg]2	nsP2pro primary 1.6µM | nsP2 cell sec 1.4µM | NSP2 full ctr inconclusive | Furin counterscr 1.3µM | nsP2 NS23 pep 5.8µM | Papain cs inactive | nsP2pro conf qHTS 0.71µM | HCV NS3 counter 0.26µM
CCCCN1C(=O)c2ccccc2C1=O	none
CCCCOc1ccc(C(=O)Nc2ccc3c(c2)CCCN3C(=O)c2cccs2)cc1	none
O=[N+]([O-])c1ccc(/C=C/c2cccc(CO)n2)o1	none
COc1ccc(C(=O)Nc2ccc(N(C)Cc3ccccc3)c(C(=O)O)c2)cc1	nsP2pro primary 5.01µM | nsP2 cell sec inactive | NSP2 full ctr 5.17µM | Furin counterscr inconclusive | nsP2 NS23 pep 13µM | Papain cs inactive | nsP2pro conf qHTS 7.98µM | HCV NS3 counter 3.26µM
CC1=C(C(=O)O)/C(=C\CO[C@@H]2O[C@H](CO)[C@@H](O)[C@H](O)[C@H]2O)C(OC(=O)/C=C\c2ccc(O)cc2)C1 (some centres not stated)	nsP2pro primary 0.024µM
CC(C)C(=O)OC[C@H]1O[C@@H](n2ccc(NO)nc2=O)[C@H](O)[C@@H]1O	none
CCCCNC(=O)CN1CCN(c2ccc(NC(=O)c3ccc(OC)cc3)cc2C(=O)O)CC1	nsP2pro primary 4.47µM | nsP2 cell sec inconclusive | NSP2 full ctr 4.11µM | Furin counterscr inconclusive | nsP2 NS23 pep 7.3µM | Papain cs inactive | nsP2pro conf qHTS 6.34µM | HCV NS3 counter 1.83µM
O=C(O)CCSC[C@H]1O[C@@H]2O[C@H]3[C@H](O)[C@@H](O)[C@@H](O[C@H]4[C@H](O)[C@@H](O)[C@@H](O[C@H]5[C@H](O)[C@@H](O)[C@@H](O[C@H]6[C@H](O)[C@@H](O)[C@@H](O[C@H]7[C@H](O)[C@@H](O)[C@@H](O[C@H]8[C@H](O)[C@@H](O)[C@@H](O[C@H]9[C@H](O)[C@@H](O)[C@@H](O[C@H]1[C@H](O)[C@H]2O)O[C@@H]9CSCCC(=O)O)O[C@@H]8CSCCC(=O)O)O[C@@H]7CSCCC(=O)O)O[C@@H]6CSCCC(=O)O)O[C@@H]5CSCCC(=O)O)O[C@@H]4CSCCC(=O)O)O[C@@H]3CSCCC(=O)O	none
CC(=O)N1Cc2ccccc2CC2(CCCN2Cc2ccccn2)C1 (configuration not stated)	none
C=C(C)C(=O)OC1C(OC(C)=O)/C(C=O)=C\CC/C(CO)=C/C2OC(=O)C(=C)C21 (configuration not stated)	nsP2pro primary 1.4µM
CC(=O)Nc1ccc(NC(=O)c2nc(S(=O)(=O)Cc3ccc(F)cc3)ncc2Cl)cc1	nsP2pro primary inconclusive | nsP2 cell sec 2.3µM | NSP2 full ctr inconclusive | Furin counterscr inactive | nsP2 NS23 pep 4.6µM | Papain cs inactive | nsP2pro conf qHTS 5µM | HCV NS3 counter inactive
CC(C)N1C[C@@H]2OCC(=O)N(Cc3ccccc3)[C@@H]2C1	none
Cc1noc(C)c1-c1cc(O)cc(C(O)c2ccccc2)c1 (configuration not stated)	none
O=C(Nc1cccc(C(=O)O)c1)Nc1nnc(-c2ccncc2)s1	none
CC(=O)NCCCC(=O)N1CCC2(CC1)CN(S(C)(=O)=O)Cc1ccccc1O2	none
Cc1cccc(NC(=O)CSc2cc(C)c3ccccc3n2)c1	none
CCS(=O)(=O)Nc1ccc(C)n(CC(=O)NC2CCCCC2)c1=O	none
COc1cccc(NC(=S)N2CCN(c3cccc(C(F)(F)F)n3)CC2)n1	none
CC(CO[C@@H]1O[C@H](COC(=O)/C=C/c2ccc(O)c(O)c2)[C@@H](O)[C@H](O)[C@H]1O)C1(O)COC(=O)C1 (some centres not stated)	nsP2pro primary inconclusive | nsP2 cell sec inactive | NSP2 full ctr inactive | Furin counterscr inactive | nsP2 NS23 pep inactive | Papain cs inactive | nsP2pro conf qHTS inactive | HCV NS3 counter inactive
Cc1ccc2oc(NC3=NC(c4[nH]ncc4Cl)C4=C(CCCC4=O)N3)nc2c1 (configuration not stated)	none
CC(=O)Nc1ccc(S(=O)(=O)Nc2ccc([N+](=O)[O-])cc2)cc1	none
[O]=[V]([OH])([OH])[OH]	none
CC(CCc1ccc(O)cc1)NCC(O)c1ccc(O)cc1 (configuration not stated)	none
FC(F)(F)c1ccccc1-c1nc(NCc2ccc(-c3ccc(Cl)cc3)cc2)c2ccccc2n1	none
COc1ccc(NC(=O)CCN2CCN(c3cccc(Cl)c3)CC2)cc1	none
Nc1ncnc2c1ncn2[C@@H]1O[C@H](CN[S+](=O)([O-])NC(=O)c2cccc(-c3noc(-c4ccccc4F)n3)c2)[C@@H](O)[C@H]1O	none
CC(C)=CCC1C(=O)N(c2ccccc2)N(c2ccccc2)C1=O	none
Cc1ccc(-c2ccc3ncc4c(c3n2)n(C2CCN(C(=O)[C@H](C)O)CC2)c(=O)n4C)cn1	none
Cc1cccc(NC(=O)N[C@@H]2N=C(c3ccccc3)c3ccccc3N(C)C2=O)c1	nsP2pro primary inconclusive | nsP2 cell sec inactive | NSP2 full ctr inconclusive | Furin counterscr inactive | nsP2 NS23 pep inconclusive | Papain cs inactive | nsP2pro conf qHTS inconclusive | HCV NS3 counter inactive
Fc1cc(Nc2nc(-c3ccncc3)nc3ccccc23)ccc1-c1cn[nH]c1	none
CC(=O)OC1CC(OC2C(O)CC(OC3C(O)CC(OC4CCC5(C)C(CCC6C5CCC5(C)C(C7=CC(=O)OC7)CCC65O)C4)OC3C)OC2C)OC(C)C1O (configuration not stated)	none
COc1cc(C(=O)NC2CCN(C)CC2)c(F)cc1Nc1ncc2c(n1)N(C1CCCC1)CC(F)(F)C(=O)N2C	none
COc1ccc(CCC(=O)N2CCOCCNC(=O)CC2)cc1	none
Cn1sc(=O)n(Cc2ccccc2)c1=O	nsP2pro primary 6.2µM | nsP2 cell sec inconclusive | NSP2 full ctr 12µM | Furin counterscr inconclusive | nsP2 NS23 pep 9.2µM | Papain cs inactive | nsP2pro conf qHTS 4µM | HCV NS3 counter inactive
O=C(NN1C(=O)[C@@H]2[C@@H]3C=C[C@@H]([C@H]4C[C@@H]34)[C@@H]2C1=O)c1ccc(C(F)(F)F)cc1	none
Cc1ccsc1[C@@H]1CCN(Cc2ccc(-c3ccn[nH]3)o2)C[C@H]1O	nsP2pro primary 3.5µM | nsP2 cell sec inconclusive | NSP2 full ctr inconclusive | Furin counterscr inactive | nsP2 NS23 pep inconclusive | Papain cs inactive | nsP2pro conf qHTS 8µM | HCV NS3 counter inconclusive

Assay outcomes from PubChem.
